High-throughput results deposited in PubChem BioAssay by University of Kansas High Throughput Screening Laboratory.
mHTT CaM bind = disrupts binding of mutant huntingtin to calmodulin; AlphaScreen His-mHTT/GST-CaM binding, luminescence; inhibition, % at 15 µM; 3.6% of 190,000 active; AID 1671202;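 note: 0% = both proteins with DMSO and 100% = one protein alone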
Pf apPOL inh = Pf-apPOL DNA polymerase inhibition. Recombinant Pf-apPOL, molecular beacon fluorescence, 1.5 h. inhibition, % at 10 µM. 0.25% of 210,000 active
An asterisk follows results filed as active; x = not tested or not shown. Hits are enriched below; roughly 3.5% of the tested compounds scored in any of these assays. Cut-off read from the data, not from the text of the source: active = inhibition above about 50%; inactive = the rest.

SMILES | mHTT CaM bind | Pf apPOL inh
COC(=O)c1cnc2nc(C)ccc2c1Nc1ccccc1 | -3 | -8
COc1ccc(Br)cc1CNC(=O)CN1N=C(c2ccc(Cl)cc2)CCC1=O | 52* | -14
O=C(Nc1ncc(Cc2ccc(Cl)c(Cl)c2)s1)c1ccccc1[N+](=O)[O-] | -3 | 30
Cc1cccc(N2CCN(C/C=C/c3ccccc3[N+](=O)[O-])CC2)c1C | 66* | -6
N#C/C(=C\c1ccc(-c2ccc(Cl)cc2)o1)c1nn(CCO)c(N)c1C#N | 54* | -14
COc1cc(/C=C2\C(=O)NN(c3ccc(Cl)c(Cl)c3)C2=O)ccc1O | 34 | -5
Cc1ccc(S(=O)(=O)Nc2ccccn2)cc1 | -8 | -8
Cc1ccccc1CNC(=O)C1(C)CCCN(S(=O)(=O)c2ccccc2Cl)C1 (stereo unspecified) | -5 | 1
COc1ccc(C(=O)N2CCN(c3cccc(Cl)c3)CC2)cc1 | 6 | -1
CC(NC(=O)c1ccco1)C(=O)O (stereo unspecified) | 0 | 1
Cn1ccnc1SCc1cc(=O)c(OC(=O)C2(c3ccc(Cl)cc3)CCCC2)co1 | 88* | 1
CC1CCCC(Nc2ccc(N3C(=O)C4C5C=CC(C5)C4C3=O)cc2[N+](=O)[O-])C1C (stereo unspecified) | 55* | -19
CCc1ccc(S(=O)(=O)Nc2ccccc2OC)cc1 | -25 | 2
O=C(Nc1ccccc1)C1C(c2ccccc2)C1(Cl)Cl (stereo unspecified) | -33 | -8
CC(=O)N1CCCC1c1nc2cc(-c3ccc(F)cc3F)ccc2o1 (stereo unspecified) | 42 | -4
Cc1ccc(-n2nc3c(c2NC(=O)c2ccc(Br)cc2)CS(=O)(=O)C3)c(C)c1 | 8 | -6
CC1=C(C(=O)Nc2ccccc2)C(c2ccc(Cl)cc2Cl)n2ncnc2N1 (stereo unspecified) | 4 | -4
Nc1ccccc1SC(CC(=O)c1ccccc1)c1ccc2c(c1)OCO2 (stereo unspecified) | x | -12
COc1cc(/C=C2\SC(N3CCCCCC3)=NC2=O)cc(OC)c1OC | 12 | -71
CCn1cc2c3c(cccc31)CN(C(=O)Nc1ccccc1OC)CC2 | 29 | -1
O=C(O)c1ccc2nc(-c3cccc(-c4nc5ccc(C(=O)O)cc5[nH]4)c3)[nH]c2c1 | x | 20
COc1ccc(-c2ncc3ccccn23)cc1OC | 4 | -2
Cc1ccc(C)c(OCC(=O)Nc2cccc(C(=O)O)c2)c1C | 0 | 0
O=C1/C(=C/c2cc(Br)cc([N+](=O)[O-])c2O)Sc2ccccc21 | 45 | 20
CC(C)Oc1ccc(CN2CCc3nc(Nc4ccc5c(c4)OCCO5)ncc3C2)cc1 | 72* | -4
SMILES | mHTT CaM bind | Pf apPOL inh
Cc1cc(N2CCN(C)CC2)nc2ccc(NC(=O)c3cc(-c4ccco4)nc4ccccc34)cc12 | 57* | 5
CCN(CC)/C(=C\C(=O)c1cccc([N+](=O)[O-])c1)c1ccccc1 | 6 | 17
CC(=O)N1CCN(c2nc3c(s2)CC(C(=O)Nc2ccccc2)CC3)CC1 (stereo unspecified) | 28 | -1
Oc1ccc2ccccc2c1N=Nc1ccccn1 | x | -207
COc1cc(-c2c(C#N)c(N)n3c(nc4ccccc43)c2C#N)ccc1OCCCC#N | 19 | -6
COc1cc2c(cc1OC)C(COc1ccccc1OC)N(C(=O)c1ccccc1OC)CC2 (stereo unspecified) | 37 | -6
COc1ccccc1N(CC(=O)Nc1ccc(Br)c(C)c1)S(C)(=O)=O | 69* | -7
O=C(Nc1ccc([N+](=O)[O-])cc1O)C1C2CC/C=C\CCC21 (stereo unspecified) | 40 | 93*
COc1ccc(C(=O)Nc2c3c(nn2-c2cccc(C)c2)CSC3)cc1 | 35 | -8
CCOc1ccccc1C1N(c2ccc(Cl)cc2)C(=O)C2CCCN21 (stereo unspecified) | 51* | -2
COc1cc(C(=O)N2CCCCCC2)cc(OC)c1OC | -1 | -2
O=C(CSc1nc2ccccc2o1)NCCSCc1ccco1 | x | 63*
COc1ccc(Nc2n[nH]nc2C(=O)Nc2cccc(SC)c2)cc1 | 50* | 2
COc1ccc(Cl)cc1NC(=O)CN1C(=O)CC(C)Sc2ccccc21 (stereo unspecified) | 0 | -4
CCCn1cc2c3c(cccc31)CN(C(=O)Nc1ccc(OC)cc1)CC2 | 13 | 0
Nc1ccc2nc(/C=C/c3nc4ccc(N)cc4[nH]3)[nH]c2c1 | 53* | 80*
COc1ccc(C)cc1C(=O)C1CC(C(=O)O)C(C)(C)C1C (stereo unspecified) | 4 | 59*
O=C(Nc1cccc(NC(=O)c2cc3ccccc3o2)c1)c1ccccc1 | 14 | 70*
COc1ccc(C(=O)CSc2nnc(-c3ccc4c(c3)OCO4)n2-c2ccccc2)cc1 | 16 | -1
